Laboratory results as given in PubChem BioAssay AID504332 (National Center for Advancing Translational Sciences (NCATS), 2011).
The whole screen tested about 350,000 compounds, of which about 31,000 (8.9%) were called active. About 15% were inconclusive and are not listed. Calls follow the shape of the dose curve; as a rule, active = well fitted inhibition curve with a large enough effect; inconclusive = small, poorly fitted or top-dose-only effect; inactive = no such curve, though single readings can be large or run the other way. Only a selection was taken, and actives are over-represented in it overall.

molecular target: Histone-lysine N-methyltransferase EHMT2 (Homo sapiens) (UniProt Q96KQ7); assay: qHTS Assay for Inhibitors of Histone Lysine Methyltransferase G9a; details: G9a H3K9 monomethylation, AlphaScreen, 2 h; series mostly up to 59 µM; activity, negative = inhibition: at the top concentration; also: nearly all actives have a fitted effect of over 75% in size
Sequence (Q96KQ7 913-1193 limits assumed): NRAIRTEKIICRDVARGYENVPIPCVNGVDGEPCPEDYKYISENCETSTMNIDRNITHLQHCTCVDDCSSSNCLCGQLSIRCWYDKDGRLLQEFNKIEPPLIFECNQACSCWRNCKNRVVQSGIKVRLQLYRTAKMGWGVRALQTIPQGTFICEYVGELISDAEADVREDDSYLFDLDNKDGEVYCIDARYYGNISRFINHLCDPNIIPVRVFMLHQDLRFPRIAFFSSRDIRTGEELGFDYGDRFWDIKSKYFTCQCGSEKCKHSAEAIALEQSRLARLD
How it was run: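 Using a bead-based AlphaScreen, monomethylated H3K9 product from 2 h room-temperature reactions (G9a 20 nM, peptide 500 nM, SAM 20 uM) was detected with 0.5 ug/mL rabbit anti-H3K9me1 antibody.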
% is scaled to controls: 0 for no effect and ±100 for the full control effect; potency is read from the fitted curve at half-maximal effect.

SMILES | activity, negative = inhibition | Potency
Cc1ccc2nc(-c3ccc(Br)cc3)cn2c1 |  | inactive
COc1ccc(NC(=O)CSc2nc(SC)ns2)c(OC)c1 | -2.51% [at 102 µM] (inactive) | 
COc1ccc2oc(C(=O)NCc3ccco3)c(C)c2c1 | -3.78% [at 102 µM] (inactive) | 
COc1ccccc1CN1CCN(Cc2cc(OC)c(OC)cc2OC)CC1 |  | 8.91 µM (active)
Cc1ccc(C)c(Cn2c(C)c(CNCc3ccc(F)cc3)c(C(=O)O)c2C)c1 | -2.85% (inactive) | 
CN(C(=O)CSc1nnc(NC(=O)Nc2ccccc2)s1)c1ccccc1 | 12.2% (inactive) | 
CCOC(=O)c1sc(NC(=O)CSc2nc(C)cc(C(F)(F)F)n2)c(C#N)c1C |  | 11.2 µM (active)
CCN(CC)S(=O)(=O)c1ccc(N2CCN(C)CC2)c(NC(=O)Nc2ccccc2F)c1 |  | 39.8 µM (active)
CCOC(=O)c1[nH]c2ccc(OC)cc2c1NC(=O)N1CCOCC1 |  | 50.1 µM (active)
CCCCn1c(=S)[nH]c2ncccc2c1=O | 17.8% [at 2.33 µM] (inactive) | 
O=C(CSc1ccccc1)Nc1cccc(S(=O)(=O)N2CCCCC2)c1 | 14.6% [at 12.7 µM] (inactive) | 
CCN(CC)c1ccc2c(Nc3ccccc3)c(C=O)c(=O)oc2c1 | 8.21% [at 102 µM] (inactive) | 
CC(C)CNC(=O)COC(=O)/C=C/c1ccco1 | 20% (inactive) | 
CC1=CC(C)(C)NC(=S)N1c1ccccc1 | 13.4% [at 102 µM] (inactive) | 
CCNS(=O)(=O)c1cc(-c2nnc(Nc3cccc(C(F)(F)F)c3)c3ccccc23)ccc1C | -24.3% (inactive) | 
CCN(CC)c1ccc(NC(=O)CN2C(=O)c3cccnc3Oc3ccc(Cl)cc32)c(C)c1 |  | 2.82 µM (active)
COc1cccc(N2CC(C(=O)Nc3c(C)cccc3C)CC2=O)c1 (stereo not given) | 5.2% (inactive) | 
CCOc1ccc(NC(=O)c2cnn(-c3ccccc3)c2-n2cccc2)cc1 | -16.2% (inactive) | 
O=C(COC(=O)C1CC2CCCC(C1)C2=O)NC(=O)c1ccccc1 (stereo not given) | -4.63% [at 12.7 µM] (inactive) | 
Cc1ccc(-n2c(-c3ccc(Cl)cc3)n[nH]c2=S)cc1 |  | 1.41 µM (active)
Nc1ccccc1Sc1ccc(C(F)(F)F)cc1[N+](=O)[O-] |  | 39.8 µM (active)
Cc1ccc(NC(=O)CSc2nc3c([nH]c4ccccc43)c(=O)n2-c2ccccc2)c(C)c1 | 11.1% (inactive) | 
COc1ccccc1C(=O)Nc1c(C(=O)Nc2ccc(C)cc2)oc2ccccc12 | -5.27% (inactive) | 
Cc1ccc(-c2nc(Cn3c(=O)cc(-c4ccccc4)c4c(C)nn(C)c43)c(C)o2)cc1 | 9.13% (inactive) | 

SMILES | activity, negative = inhibition | Potency
S=c1[nH]nc(-c2ccncc2)n1/N=C/c1ccccc1Cl |  | 1.41 µM (active)
CC1(C)O[C@@H]2[C@H](O1)[C@@H](COS(=O)(=O)O)O[C@H]2n1cnc2c(=O)[nH]cnc21 | 9.85% [at 2.33 µM] (inactive) | 
Cc1ccc(NC(=O)CCCNC(=O)c2ccc(Cl)cc2)cc1S(=O)(=O)N1CCCCC1 | -49.7% [at 102 µM] (inactive) | 
COc1ccc(C(=O)NC(=S)N2CCNC(=O)C2CC(=O)OC(C)C)cc1 (stereo not given) |  | 25.1 µM (active)
CC1CC(C)(C)CC2(C1)NC(=O)N(CC(=O)Nc1nccs1)C2=O (stereo not given) | 13.6% [at 0.501 µM] (inactive) | 
CC(=O)N1CCOc2ccc(S(=O)(=O)N3CCC(C(=O)Nc4ccccc4F)CC3)cc21 | -2.87% [at 102 µM] (inactive) | 
O=C1C=C(c2cccc(Cl)c2O)C[C@@H](c2ccc(F)cc2)C1 | 4.95% [at 0.501 µM] (inactive) | 
CCOc1ccc(S(=O)(=O)NCCSc2ccccc2)cc1 | 52.1% [at 102 µM] (inactive) | 
Cc1cccc(C)c1Nc1c(-c2ccccc2O)nc2ncccn12 | -7.84% [at 12.7 µM] (inactive) | 
Cc1ccccc1-n1c(=O)c2ccccc2n(Cc2ccc(F)cc2)c1=O | 3.97% (inactive) | 
COc1ccccc1OCCNC(=O)C(CCSC)NC(=O)COc1ccccc1 (stereo not given) | 9.08% [at 12.7 µM] (inactive) | 
COc1cc(C(=O)N2CCN(C)CC2)cc(OC)c1OC | -4.42% [at 102 µM] (inactive) | 
CC(=O)c1c(N)n(C)c(=O)n(C)c1=O | 17.5% (inactive) | 
CCOC(=O)N1CCN(CCC(=O)Nc2ccccc2)CC1 | -0.171% [at 0.501 µM] (inactive) | 
CC1CCN(S(=O)(=O)c2nnc(NC(=O)COc3ccccc3F)s2)CC1 | -0.0742% [at 102 µM] (inactive) | 
Cc1ccc(C(=O)Nc2nnc(-c3cccs3)s2)cc1C | -1.27% [at 12.7 µM] (inactive) | 
CCc1nnc(NC(=O)C2CC(=O)N(c3ccc4c(c3)OCCO4)C2)s1 (stereo not given) |  | 10 µM (active)
CCOc1ccc(S(=O)(=O)Nc2cccc(C(=O)NCC3(N4CCCCC4)CCCCC3)c2)cc1 | 19.1% [at 0.501 µM] (inactive) | 
C#CCOc1ccc(C2CC(=O)Nc3c2c(C)nn3-c2nc(C)cc(C)n2)cc1 (stereo not given) | 0.767% (inactive) | 
CCOc1ccc(C(CC(=O)O)NC(=O)Cc2ccccc2)cc1OC (stereo not given) | -10.4% [at 102 µM] (inactive) | 
CC1CCCC(C)N1C(=O)CSc1nnnn1C1CCCC1 (stereo not given) | 3.58% [at 102 µM] (inactive) | 
O=C(Nc1nnc(-c2ccccc2F)s1)c1ccccc1F | -8.05% [at 102 µM] (inactive) | 
c1cc(-c2nn[nH]n2)ccc1CN1CCCCC1 | -40.3% [at 102 µM] (inactive) | 
COc1ccc(NC(=O)c2ccc3oc(=O)c(S(=O)(=O)c4ccc(F)cc4)cc3c2)c(OC)c1 | -2.82% (inactive) | 

SMILES | activity, negative = inhibition | Potency
Oc1c(C(c2ccccn2)N2CCOCC2)ccc2cccnc12 (stereo not given) |  | 8.91 µM (active)
NS(=O)(=O)c1ccc(CNC(=O)c2cccc(S(=O)(=O)N3CCc4ccccc43)c2)cc1 | 15.2% [at 2.33 µM] (inactive) | 
Cc1ccc(NC(=O)c2cc(-c3ccc(C)o3)nc3ccccc23)nc1 |  | 2.24 µM (active)
COc1ccc(C(=O)NN2C(=O)C3C(c4ccccc4)C=CC(c4ccccc4)C3C2=O)cc1 (stereo not given) | 17.1% (inactive) | 
CN(C)S(=O)(=O)c1ccc(C(=O)NCC2(N3CCOCC3)CCCCC2)cc1 | 0.405% [at 2.33 µM] (inactive) | 
Cc1ccc(-n2nnnc2CNC(=O)c2ccccc2C)cc1C | 2.96% (inactive) | 
Nc1nc(SCC(=O)Nc2ccc(Cl)cc2C(F)(F)F)n[nH]1 | -3.97% [at 102 µM] (inactive) | 
CCOCCCNC(=O)c1c(NC(=O)Cc2coc3ccc(C)cc23)sc2c1CCC2 | -21.4% (inactive) | 
CCNC(=O)c1cccc(NC(=O)C2CC(=O)N(CCc3ccccc3)C2)c1 (stereo not given) | 8.14% [at 0.501 µM] (inactive) | 
Cc1ccc(S(=O)(=O)N2CCN(C(=O)c3ccc(-n4cncn4)c([N+](=O)[O-])c3)CC2)cc1 | -0.498% [at 12.7 µM] (inactive) | 
CC1CCCCN1CC(=O)NCc1ccc2c(c1)OCO2 (stereo not given) | 8.12% [at 12.7 µM] (inactive) | 
O=C(Nc1nnc(C2CC2)s1)c1cc(Cl)sc1Cl | -5.4% [at 102 µM] (inactive) | 
CS(=O)(=O)c1ccc2nc(NC(=O)C3CCCCC3)sc2c1 | 19.9% (inactive) | 
N#Cc1nc(/C=C/c2ccc(F)cc2)oc1NCc1ccc(F)cc1 | -28.7% (inactive) | 
O=C(N1CCOCC1)N1CCOCC1 | 9.64% (inactive) | 
N#Cc1c(-c2cccs2)nc(SCC(=O)c2ccc(Br)cc2)[nH]c1=O |  | 39.8 µM (active)
Cc1ccc(NC(=O)c2oc3ccc(S(=O)(=O)N4CCCCC4)cc3c2C)cc1Cl | 0.299% (inactive) | 
C=CCN1C(=O)c2ccc(C(=O)N3CCC(C(=O)OCC)CC3)cc2C1=O | -24% [at 102 µM] (inactive) | 
Cn1c(=O)c2c(SCC(=O)NCC3CCCO3)nc(-c3ccccc3F)nc2n(C)c1=O (stereo not given) | 3.42% (inactive) | 
CCN(CCCNC(=O)CSc1cc(=O)n(C)c2cc(Cl)ccc12)Cc1ccccc1 | -26.4% [at 102 µM] (inactive) | 
CCc1ccc(Sc2cc(C(=O)NCCCOC(C)C)c3ccccc3n2)cc1 | 14.5% (inactive) | 
CCOc1cc2[nH]c(=S)n(CCCN3CCCC3=O)c(=O)c2cc1OCC | -45.8% [at 12.7 µM] (inactive) | 
O=C(Nc1ccccc1Cl)N1CCC(CN2CCCC2)CC1 | 2.03% (inactive) | 
Cc1cccc(CS(=O)(=O)c2ncc(Cl)c(C(=O)Nc3ccc(F)cc3)n2)c1 |  | 28.2 µM (active)

SMILES | activity, negative = inhibition | Potency
COc1ccc(/C=C(\C#N)c2c[nH]c3ccccc23)cc1 |  | 39.8 µM (active)
Cc1ccc(-n2nc(C)c3c(C)cc(=O)n(CC(=O)Nc4ccc(C(C)C)cc4)c32)cc1 | 16.2% (inactive) | 
O=C(COC(=O)c1ccccc1Cl)NC1CCCCCCC1 | 6.1% [at 0.501 µM] (inactive) | 
Cc1cc(C)cc(NS(=O)(=O)c2cc3c(cc2C)NC(=O)CO3)c1 | -45.7% (inactive) | 
COc1ccc(S(=O)(=O)N2CCCCC2)cc1NC(=O)C1CC(=O)N(c2ccc3c(c2)OCCO3)C1 (stereo not given) | -34.3% [at 102 µM] (inactive) | 
COc1ccc(S(=O)(=O)NCc2cccn2Cc2cccc(C)c2)cc1 | 31.3% (inactive) | 
Cc1ccc(NS(=O)(=O)c2ccc(N/N=C/c3ccccc3OCC(=O)O)c([N+](=O)[O-])c2)c(C)c1 | -115% (inactive) | 
Cc1cc2c(cc3c(SCc4cccc(Cl)c4)nnc(C)n32)o1 |  | 7.08 µM (active)
CC(C)(C)c1ccc(CN2C(=O)c3ccccc3S2(=O)=O)cc1 | 87% [at 102 µM] (inactive) | 
Cn1cc(CCC(=O)NCc2ccc3c(c2)OCO3)c2ccccc21 |  | 25.1 µM (active)
CN1C(C(=O)NCC2CC2)CC2Cn3c(nc4ccccc43)C21 (stereo not given) | 2.03% [at 2.33 µM] (inactive) | 
O=C1C(=O)N(CCCO)C(c2ccccc2)/C1=C(\O)c1ccc(Br)cc1 (stereo not given) | 12.3% [at 0.501 µM] (inactive) | 
COc1ccc(NC(=O)CCNS(=O)(=O)c2ccc3c(c2)CCCC(=O)N3)cc1Cl | -13.5% (inactive) | 
Nc1ncnc2c1c(I)cn2[C@@H]1C[C@H](N)[C@@H](O)[C@H]1O |  | 6.7 µM (active)
Cc1ccc(-n2c(SCC(=O)N/N=C/C=C/c3ccccc3[N+](=O)[O-])nc3ccccc3c2=O)cc1 | -9.25% (inactive) | 
CC(=O)c1nn(-c2ccc(OC(F)(F)F)cc2)nc1Nc1ccccc1 | 9.69% (inactive) | 
CCc1ccc(NC(=O)N2CCc3ccccc3C2)cc1 | 36.1% [at 102 µM] (inactive) | 
CCOC(=O)c1ccc(-c2ccc(/C=C(\C#N)C(=O)Nc3ccc(C)cc3)o2)cc1 | -4.08% (inactive) | 
CC(C)(CCl)C(=O)Nc1ccc(Sc2ccc(F)cc2)cc1 | -58.2% [at 2.33 µM] (inactive) | 
COc1ccc(Cl)cc1C(=O)OCC(=O)NCc1cccs1 | 5.04% (inactive) | 
COc1ccc2nc(N3CCN(C(=O)c4ccc([N+](=O)[O-])o4)CC3)sc2c1 | -38.5% [at 102 µM] (inactive) | 
CCc1c(C)sc(NC(=O)/C=C/c2ccc3c(c2)OCO3)c1C(=O)OC | 88.9% (inactive) | 
CCOC(=O)[C@H]1[C@H]2COc3ccc(OC)cc3[C@@H]2N2C(=O)c3ccc(F)cc3NC(=O)[C@@]12C | 22.3% [at 2.33 µM] (inactive) | 
